From PubChem BioAssay (EPA / NIEHS)
Results filed as inconclusive are left out. Active and inactive are the calls of the source. Rule for the calls: active = hit-call score of the fitted dose curve at least 0.9, where 1 is the maximum; inconclusive = response in the unintended direction; inactive = score below 0.9.

What was measured:
[1] = TOX21_p53_BLA_p2_viability: Viability Assessment in the Tox21 HCT-116 p53 Agonism Beta-lactamase Assay, Phase 2 (AID 2283591);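 note: actives lower the ATP signal meaning cytotoxicity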
Method in brief: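 Cytotoxicity readout: CellTiter-Glo ATP luminescence, 30 min at room temperature, after the beta-lactamase read. Cells were HCT116 exposed 16 h at 37C to compounds pin-transferred at 217-fold dilution from DMSO stocks.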

[2] = biological target: Cellular tumor antigen p53 (Homo sapiens) (UniProt P04637); assay: TOX21_p53_BLA_p3_ratio: Tox21 HCT-116 p53 Agonism Beta-lactamase Assay, Ratio, Phase 3 (AID 2283596)
Method in brief: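 Cells were seeded at 4000/well, rested 5 h at 37C, then dosed with DMSO compound solutions (217-fold dilution) for 16 h. CCF4-AM substrate was loaded for 2 h at room temperature, and the 460/530 nm emission ratio was fitted for gain of signal versus DMSO.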

[3] = biological target: Cellular tumor antigen p53 (Homo sapiens) (UniProt P04637); assay: TOX21_p53_BLA_p2_ratio: Tox21 HCT-116 p53 Agonism Beta-lactamase Assay, Ratio, Phase 2 (AID 2283592)
Method in brief: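 Readout: blue/green (460/530 nm) FRET emission ratio after 2 h CCF4-AM loading at room temperature, excitation 405 nm. HCT116 p53 bla cells, 16 h compound exposure at 37C, 5% CO2; agonist direction fitted against DMSO baseline.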

[4] = TOX21_p53_BLA_p3_viability: Viability Assessment in the Tox21 HCT-116 p53 Agonism Beta-lactamase Assay, Phase 3 (AID 2283593);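 note: cells exposed to compound for 16 h before reading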
Method in brief: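 Cellular ATP was quantified by CellTiter-Glo luminescence, read after 30 min at room temperature. Beforehand, HCT116 cells (4000/well) received compound 5 h post-seeding, 217-fold diluted from DMSO, then incubated 16 h at 37C.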

[5] = TOX21_p53_BLA_p4_viability: Viability Assessment in the Tox21 HCT-116 p53 Agonism Beta-lactamase Assay, Phase 4 (AID 2283597);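 note: hits lower the luminescence signal meaning cytotoxicity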
Method in brief: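 ATP content by CellTiter-Glo luminescence, 30 min RT, read after the beta-lactamase ratio step. Cells: HCT116, 4000/well, compound added after 5 h, exposure 16 h at 37C. Signal loss = reduced viability.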

Cellular tumor antigen p53 (Homo sapiens), sequence (P04637 whole entry, looked up): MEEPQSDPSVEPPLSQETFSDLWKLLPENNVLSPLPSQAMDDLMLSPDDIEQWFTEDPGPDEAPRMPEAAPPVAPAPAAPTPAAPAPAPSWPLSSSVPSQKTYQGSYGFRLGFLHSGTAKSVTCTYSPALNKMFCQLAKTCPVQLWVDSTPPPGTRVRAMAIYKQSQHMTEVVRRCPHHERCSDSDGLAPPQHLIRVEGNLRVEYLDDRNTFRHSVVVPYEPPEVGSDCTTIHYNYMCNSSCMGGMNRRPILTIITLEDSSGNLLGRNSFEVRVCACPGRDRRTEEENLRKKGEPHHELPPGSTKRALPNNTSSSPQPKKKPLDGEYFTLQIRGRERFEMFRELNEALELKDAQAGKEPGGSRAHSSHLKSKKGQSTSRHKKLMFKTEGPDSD

## CC(C)(C)c1cccc(O)c1
[1]
  outcome: inactive
[2]
  outcome: inactive

## COC(=O)c1cccc(C(=O)OC)c1
[3]
  outcome: inactive
[4]
  outcome: inactive
[2]
  outcome: inactive
[5]
  outcome: inactive

## O=C(O)c1ccco1
[3]
  outcome: inactive
[4]
  outcome: inactive
[2]
  outcome: inactive

## CCCCCC#CC(=O)OC
[2]
  outcome: inactive

## NCCCOCCOCCOCCCN
[1]
  outcome: inactive
[4]
  outcome: inactive
[2]
  outcome: inactive
[5]
  outcome: inactive

## CC(=O)c1cccnc1
[2]
  outcome: inactive

## O=C(O)c1cc(C(=O)O)c(C(=O)O)cc1C(=O)O
[3]
  outcome: inactive
[2]
  outcome: inactive

## CC1=CC(=O)[C@H]2C[C@@H]1C2(C)C
[3]
  outcome: inactive
[4]
  outcome: inactive
[2]
  outcome: inactive
[5]
  outcome: inactive

## C[Si]1(C)N[Si](C)(C)N[Si](C)(C)N1
[1]
  outcome: inactive
[3]
  outcome: inactive
[2]
  outcome: inactive
[5]
  outcome: inactive

## CC(=O)Oc1c(C)c(C)c2c(c1C)CC[C@@](C)(CCC[C@H](C)CCC[C@H](C)CCCC(C)C)O2
[4]
  outcome: inactive
[2]
  outcome: inactive
[5]
  outcome: inactive

## NCCN1CCNCC1
[1]
  outcome: inactive
[4]
  outcome: inactive
[2]
  outcome: inactive
[5]
  outcome: inactive

## CC(C)CCCC(C)(C)O
[4]
  outcome: inactive
[2]
  outcome: inactive

## CC(C)COC(=O)c1ccccc1
[4]
  outcome: inactive
[2]
  outcome: inactive

## CCOC(=O)CCCCCCCCC(=O)OCC
[2]
  outcome: inactive

## C=CCS(=O)(=O)O
[3]
  outcome: inactive
[4]
  outcome: inactive
[2]
  outcome: inactive

## [O-]/[N+](=N\O)c1ccccc1
[1]
  outcome: inactive
[3]
  outcome: inactive
[4]
  outcome: inactive
[2]
  outcome: inactive
[5]
  outcome: inactive

## CCC(C)COC(=O)CC(C)C (stereo not given)
[1]
  outcome: inactive
[3]
  outcome: inactive
[4]
  outcome: inactive
[2]
  outcome: inactive
[5]
  AC50: 46.1 µM (active)

## CCCCCCCCCCCCS
[1]
  outcome: inactive
[4]
  outcome: inactive
[2]
  outcome: inactive
[5]
  outcome: inactive

## O=S(=O)(O)c1cc(O)c(O)c(S(=O)(=O)O)c1
[1]
  outcome: inactive
[4]
  outcome: inactive

## O=C(C=Cc1ccccc1)OCCCc1ccccc1
[1]
  outcome: inactive
[4]
  outcome: inactive
[2]
  outcome: inactive

## CCCCCC1CCC(=O)O1 (stereo not given)
[1]
  outcome: inactive
[3]
  outcome: inactive
[2]
  outcome: inactive

## CC(C)(CO)CO
[1]
  outcome: inactive
[3]
  outcome: inactive
[4]
  outcome: inactive
[2]
  outcome: inactive
[5]
  outcome: inactive

## CC1=CCC(C(C)C)=CC1
[4]
  outcome: inactive
[2]
  outcome: inactive

## C=CC(C)(CCC=C(C)C)OC(=O)CC (stereo not given)
[2]
  outcome: inactive

## CCC(C)(CCCC(C)C)OC(C)=O (stereo not given)
[3]
  outcome: inactive
[5]
  outcome: inactive

## CCCCC1CCCCC(=O)O1 (stereo not given)
[4]
  outcome: inactive
[2]
  outcome: inactive

## O=S(=O)(O)c1cc(S(=O)(=O)O)c2c(N=Nc3ccccc3)c(O)ccc2c1
[3]
  outcome: inactive
[4]
  outcome: inactive
[2]
  outcome: inactive
[5]
  outcome: inactive

## CCCCOC(=O)C(C)OC(=O)CCC (stereo not given)
[3]
  outcome: inactive
[2]
  outcome: inactive
